{"source": "the supplement of paper PMC9925115", "note": "± gives the uncertainty stated by the source.", "data": [{"tested_on": "FLX1", "assay": "cell viability z-score within plate (CellTiter-Glo), mean of 3 biological replicates; higher = higher viability relative to plate (less growth inhibition)", "conditions": "2 µM; time (hr): 120", "procedure": "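FLX1 fibrolamellar carcinoma cells (DNAJB1-PRKACA fusion), 600 cells/well in 384-well plates, treated with a Selleck kinase inhibitor library (L1200) at 2 uM for 5 days (120 hr); viability by CellTiter-Glo. A z-score was computed within each plate and averaged over three biological replicates.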", "values": [{"smiles": "CC(C)(C)c1cc(C=C(C#N)C#N)cc(Br)c1O", "cell viability z-score within plate": "-0.784 ± 0.7"}, {"smiles": "CCN1CCN(C(=O)Cc2ccc(Nc3ncc(F)c(Nc4ccc(C(=O)Nc5ccccc5Cl)cc4)n3)cc2)CC1", "note": "[Aurora A Inhibitor I]", "cell viability z-score within plate": "-0.367 ± 0.29"}, {"smiles": "Cn1cc(C2=C(c3cn(C4CCN(Cc5ccccn5)CC4)c4ccccc34)C(=O)NC2=O)c2ccccc21", "cell viability z-score within plate": "-2.47 ± 0.57"}, {"smiles": "Cc1ccccc1-n1c(Cn2ncc3c(N)ncnc32)nc2cccc(C)c2c1=O", "cell viability z-score within plate": "0.16 ± 0.68"}, {"smiles": "O=c1[nH]c2ccc(Cl)cc2c(N[C@@H]2CN3CCC2CC3)c1-c1nc2ccccc2[nH]1", "cell viability z-score within plate": "0.562 ± 0.43"}, {"smiles": "CC(C)(C)c1cc(C=C(C#N)C#N)cc(C(C)(C)C)c1O", "note": "[Tyrphostin 9]", "cell viability z-score within plate": "0.448 ± 0.24"}]}]}
